# Rab9 promoter act: qHTS Assay for Rab9 Promoter Activators; Huh7 Rab9 promoter-luciferase reporter, luminescence, 24 h; Potency, µM (titrated, usually from 9.22 µM), inactives show at the top dose activation, negative = inhibition, actives largely listed as activators; 320,000 compounds, 2.8% hits; further: % of control where 0% means no effect; nearly all actives have a fitted effect of over 60% in size
#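 Huh7 cells stably carrying a Rab9 promoter-luciferase reporter, 1500 cells per well in OP-MEM I with 10% FBS, treated with compound 24 hours at 37C. Luciferase activity read by luminescence after 10 minutes with Amplite reagent.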
# FLuc modulator: qHTS profiling assay for firefly luciferase inhibitor/activator using purifed enzyme and Km concentrations of substrates (counterscreen for miR-21 project); Luciferin 4-monooxygenase (Photinus pyralis), P08659; purified FLuc, Km substrates, luminescence inhibition; 360,000 compounds, 6.9% hits; AID 588342, 2011; Potency, µM (highest dose often 57.5 µM), for inactives: top-dose activity change, negative = inhibition, most hits filed as inhibitors;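 further: plate controls were vehicle for no effect and reference inhibitor for full effect; nearly all actives have a fitted effect of over 55% in size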
# Target sequence (P08659 whole entry, looked up): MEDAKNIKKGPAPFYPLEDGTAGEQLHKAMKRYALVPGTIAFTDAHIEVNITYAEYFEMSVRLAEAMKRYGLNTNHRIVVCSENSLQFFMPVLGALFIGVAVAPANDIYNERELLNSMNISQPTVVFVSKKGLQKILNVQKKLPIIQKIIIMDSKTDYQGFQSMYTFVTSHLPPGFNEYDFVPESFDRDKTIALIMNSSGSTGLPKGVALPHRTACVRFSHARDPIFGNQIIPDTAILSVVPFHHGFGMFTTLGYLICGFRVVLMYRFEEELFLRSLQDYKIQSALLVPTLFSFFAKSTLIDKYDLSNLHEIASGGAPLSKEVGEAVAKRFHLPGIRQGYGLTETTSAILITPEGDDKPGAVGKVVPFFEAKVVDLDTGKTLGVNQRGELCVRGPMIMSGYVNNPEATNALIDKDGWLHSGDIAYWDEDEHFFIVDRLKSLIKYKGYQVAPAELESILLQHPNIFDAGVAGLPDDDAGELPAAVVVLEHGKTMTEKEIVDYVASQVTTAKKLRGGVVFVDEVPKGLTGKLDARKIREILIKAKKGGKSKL
#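 Biochemical qHTS of compounds, final roughly 60 µM downward over six points, against 10 nM purified firefly luciferase using Km concentrations of substrates (10 uM D-luciferin, 10 uM ATP) in Tris acetate pH 7.5 buffer; luminescence output.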
# SMN2 splice up: qHTS Assay for Enhancers of SMN2 Splice Variant Expression; 210,000 compounds, 2.8% hits; HEK293 SMN2-luciferase splicing reporter, luminescence, 30-36 h; Potency, µM (series often up to 46.1 µM), for inactives: at the top dose activity change, positive = activation, hits mostly activators; AID 1458, 2008; further: % of control where 0% means no effect; nearly all actives have a fitted effect of over 55% in size
#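 qHTS luciferase splicing reporter: luminescence rises when SMN2 exon 7 is included in transfected HEK293 cells. Compound exposure lasted 30-36 h at 37C, with 4.5 mM final sodium butyrate as control, followed by a ONE-Glo read.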
# NPC1 prom act: qHTS Assay for NPC1 Promoter Activators; Potency, µM (highest dose often 9.22 µM), for the others: top-dose activation, most hits filed as activators; 320,000 compounds, 2.4% hits; Huh7 NPC1 promoter luciferase reporter, 24 h; further: % of control where 0% means no effect; nearly all actives have a fitted effect of over 60% in size
#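 Luminescence read-out of NPC1 promoter-driven luciferase in stably transfected Huh7 cells; compounds delivered in DMSO and left 24 h at 37C, 5% CO2, qHTS titration format.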
# ELG1 genotoxic: qHTS screen for small molecules that induce genotoxicity in human embryonic kidney (HEK293T) cells expressing luciferase-tagged ELG1. HEK293T ELG1-luciferase reporter, luminescence, 16 h. AID 504466, 2011. 330,000 compounds, 1.3% hits. Potency, µM (series often up to 46 µM), for inactives: top-dose activity change, positive = activation, usual class: activators; further: % of control where 0% means no effect; nearly all actives have a fitted effect of over 60% in size
#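 Reporter readout depends on ELG1 protein level, which increases with genetic stress. After 16 hr compound exposure at 37 °C, luciferase activity was quantified using ONE-Glo.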
# KinaseGlo FLuc: Counterscreen for Luciferase (Kinase-Glo TM) Inhibition; Kinase-Glo luciferase, ATP luminescence, 8 min; AID 1379, 2008; 200,000 compounds, 0.28% hits; Potency, µM (highest dose often 38.3 µM), for the others: at the highest dose activity change, negative = inhibition, most hits filed as inhibitors; Luciferin 4-monooxygenase (Photuris pensylvanica), Q27757; further: on the % scale 0 is the no-effect control and ±100 the full control effect; nearly all actives have a fitted effect of over 60% in size
#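 Light output from Kinase-Glo luciferase with luciferin and 10 uM ATP in 50 mM imidazole pH 7.2, KCl, MgCl2, Tween 20, BSA; compound pin-delivered, 8-min ambient incubation, then luminescence read.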
# * = called active by the depositor; ? = inconclusive; . = not tested or not shown. An excerpt weighted towards active compounds, which were near 7.4% of everything screened. The call rests on the fitted dose curve; in most records, active means well fitted curve in the direction sought with a large enough effect; inconclusive means small, poorly fitted or top-dose-only effect, or another doubt; inactive means no such curve, though single readings can be large; an effect the other way counts as inactive or inconclusive. Potency means the concentration at half of the fitted maximal effect.
SMILES,Rab9 promoter act,FLuc modulator,SMN2 splice up,NPC1 prom act,ELG1 genotoxic,KinaseGlo FLuc
CCCn1cc(S(=O)(=O)c2cc(C)ccc2C)c(=O)c2cc(F)c(N3CCN(CC)CC3)cc21,.,-4%,.,.,.,.
COc1cc(OC)c2c(=O)c(-c3ccccc3)coc2c1,.,.,11µM*,.,.,-6%
CCc1ccc(OCC(=O)N2CCc3ccccc32)cc1,2.2µM*,2.7µM*,.,3.5µM*,?,.
CCn1c(/C=N/Nc2ccc(C(=O)O)cc2)nc2ccccc21,-1%,11µM*,3%,15%,1%,2%
CC1(c2cccc(Br)c2)NC(=O)N(CC(=O)Nc2ccc(F)cc2)C1=O (stereo not drawn),-3%,1%,.,-1%,-4%,.
CCCN1CCN(C(=S)Nc2ccc(SC(F)F)cc2)CC1,6%,13µM*,-19%,-2%,1%,-2%
Cc1ccc(NC(=O)C(=O)C2C(=O)Nc3ccccc32)cc1 (stereo not drawn),?,12µM*,.,?,?,.
Cc1cc(C(C)(C)C)cc(C)c1CCNC(=O)c1ccc[n+]([O-])c1,2%,0%,.,0%,-4%,.
Cc1ccccc1Nc1c(-c2ccsc2)nc2c(C)cccn12,.,?,13µM*,.,.,.
CNc1ncc(C(=O)c2ccc(Cl)c(Cl)c2)s1,?,?,24%,3.5µM*,?,-1%
CC(C)c1ccc(Nc2c(-c3ccccn3)nc3ccccn23)cc1,.,-2%,-5%,.,.,.
Cc1sc2nc(-c3ccccn3)[nH]c(=O)c2c1-c1ccccc1,28%,11µM*,52%,24%,?,-14%
Cn1c(Cl)c(C(=O)Nc2ccccc2)c2ccccc21,2%,15µM*,-4%,?,3%,-8%
O=C(CN1CCSc2ccccc21)N1CCN(c2cccc(Cl)c2)CC1,.,-10%,.,.,.,.
O=C(O)c1ccc(Cn2nnc3sc4c(c3c2=O)CCCC4)cc1,?,13µM*,5%,29%,?,-1%
CC(=O)c1ccc(N2CCN(S(=O)(=O)c3cn(C)c(C)n3)CC2)cc1,-1%,-2%,.,-3%,10%,.
CNS(=O)(=O)c1cc(-c2nnc(Nc3ccc(NC(C)=O)cc3)c3ccccc23)ccc1C,4%,?,.,0%,-5%,.
Cc1ccc(NC(=O)c2noc3c2CCCCC3)cc1,0.5µM*,9.5µM*,11µM*,0.56µM*,?,-10%
COc1ccc2nc(N(Cc3cccnc3)C(=O)COc3ccccc3)sc2c1,.,-11%,.,.,.,.
CCOCCCNC(=O)c1cnc2sc(N3CCCCC3)nn2c1=O,.,-2%,.,.,.,.
O=C(N=Nc1c(O)[nH]c2ccccc12)c1cc(-c2cccs2)[nH]n1,17%,12µM*,.,?,2%,.
CCN(c1ccc(NC(=O)c2ccc(N3CCCC3=O)cc2)cc1)C(C)C,-24%,?,.,-16%,6.5µM*,.
Cn1c(CCCOc2ccc(Cl)cc2Cl)nnc1SCC(=O)Nc1cccc(F)c1,11%,4.8µM*,-6%,0%,0%,0%
O=C(COc1cc(Cl)c(Cl)cc1Cl)NC(=O)Nc1ccc2c(c1)OCCO2,?,21µM*,18µM*,?,?,1%
C[C@]12c3[nH]c4cc(-c5ccco5)ccc4c3CCN1C(=O)[C@@H](CC(=O)NCCC1=CCCCC1)C[C@@H]2C(=O)N1CCOCC1,.,.,.,.,-6%,.
CCCCCC(=O)N1CCCCC1,2%,-1%,.,-4%,-1%,.
O=C(NCCc1csc(-c2cccnc2)n1)c1ccccc1Br,-2%,17µM*,.,1%,-5%,.

# Assay outcomes as filed in PubChem BioAssay.
